Laboratory results: PubChem BioAssay AID652192 (Johns Hopkins Ion Channel Center, 2013)
Measured potencies and affinities stand elsewhere. Activity calls are given as the source filed them.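 How the source made its calls: active means peak inhibition of the KCNQ2 potassium channel over 30% at some tested dose, with a fitted dose response curve; inactive means no inhibition at any dose, or no curve fitted.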

Each compound was assayed against Potassium voltage-gated channel subfamily KQT member 2 (Rattus norvegicus) (UniProt O88943) (assay: KCNQ2 channel inhibition, SAR follow-up, selectivity assay for TASK1 inhibitor project, cell-based, FluxOR thallium flux, concentration-response (AID 652192)). Conditions: KCNQ2 cell line, FluxOR thallium flux fluorescence; series mostly up to 30 µM; flux ratio, lower = inhibition: at the top concentration.
Chain of Potassium voltage-gated channel subfamily KQT member 2 (Rattus norvegicus) (O88943 whole entry, looked up): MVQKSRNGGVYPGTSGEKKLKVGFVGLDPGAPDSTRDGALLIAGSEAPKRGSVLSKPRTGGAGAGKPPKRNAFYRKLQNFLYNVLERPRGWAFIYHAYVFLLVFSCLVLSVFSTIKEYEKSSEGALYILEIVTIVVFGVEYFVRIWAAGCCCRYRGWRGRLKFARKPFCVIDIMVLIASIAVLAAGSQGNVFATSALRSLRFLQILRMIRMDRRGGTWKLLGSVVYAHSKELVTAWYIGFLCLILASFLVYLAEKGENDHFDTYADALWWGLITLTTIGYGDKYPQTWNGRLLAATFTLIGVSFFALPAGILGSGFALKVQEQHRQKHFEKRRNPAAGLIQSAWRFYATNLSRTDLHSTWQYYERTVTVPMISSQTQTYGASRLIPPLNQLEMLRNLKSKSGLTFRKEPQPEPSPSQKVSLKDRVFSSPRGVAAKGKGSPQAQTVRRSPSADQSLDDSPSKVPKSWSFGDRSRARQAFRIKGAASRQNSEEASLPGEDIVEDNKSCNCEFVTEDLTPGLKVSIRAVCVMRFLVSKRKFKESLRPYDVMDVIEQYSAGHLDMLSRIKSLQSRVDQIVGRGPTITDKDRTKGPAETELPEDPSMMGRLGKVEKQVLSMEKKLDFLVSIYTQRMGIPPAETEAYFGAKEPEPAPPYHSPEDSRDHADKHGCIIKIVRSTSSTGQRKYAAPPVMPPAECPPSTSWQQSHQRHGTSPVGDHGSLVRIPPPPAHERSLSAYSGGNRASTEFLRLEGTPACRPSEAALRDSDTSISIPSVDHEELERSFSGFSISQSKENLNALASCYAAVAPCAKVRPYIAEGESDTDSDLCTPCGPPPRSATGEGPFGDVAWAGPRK

Flux ratio, lower = inhibition, inactive:
CN(C)c1ccc(C(=O)Nc2cccc(NC(=O)c3ccccc3)c2)cc1 0.189, CCOc1ccccc1NC(=O)c1cccc(C(=O)NC2CCCC2)c1 0.179, Cc1cccc(C(=O)Nc2cccc(NC(=O)c3ccccc3)c2)c1 0.441, COc1ccccc1C(=O)Nc1cccc(NC(=O)c2ccccc2OC(F)(F)F)c1 0.183, COc1ccccc1NC(=O)c1cccc(NC(=O)c2ccccc2)c1 0.168, CCOc1ccc(NC(=O)c2cccc(NC(=O)C3CCCC3)c2)cc1 0.18, CCOc1ccccc1NC(=O)c1cccc(NC(=O)c2ccccc2OC)c1 0.179, Cc1cccc(C(=O)Nc2cccc(NC(=O)c3ccccc3Cl)c2)c1 0.173, Cc1cccc(C(=O)Nc2cccc(NC(=O)c3ccc(Cl)cc3)c2)c1 0.192, Cc1cccc(S(=O)(=O)Nc2cccc(NC(=O)c3ccccc3)c2)c1 0.195, CCCC(=O)C1CCN(c2ncnc3c2CN(C(=O)c2ccc(-c4ccccc4)cc2)CC3)CC1 0.204, Cc1cccc(C(=O)Nc2cccc(NC(=O)c3ccccc3OC(F)(F)F)c2)c1 0.178, COc1ccccc1C(=O)Nc1cccc(NC(=O)c2cccc(C)c2)c1 0.189, COc1cccc(C(=O)Nc2cccc(NC(=O)c3ccccc3)c2)c1 0.179, CCOc1ccccc1NC(=O)c1cccc(NC(=O)c2ccc(C(F)(F)F)cc2)c1 0.195, COc1ccc(C(=O)Nc2cccc(NC(=O)c3ccccc3)c2)cc1 0.151, COc1c(F)cccc1C(=O)Nc1cccc(NC(=O)c2cccc(C)c2)c1 0.365, CC(C)(C)c1ccc(C(=O)Nc2cccc(NC(=O)c3ccccc3)c2)cc1 0.169, O=C(Nc1cccc(NC(=O)c2ccoc2)c1)c1ccccc1 0.171, CCOc1ccccc1NC(=O)c1cccc(NC(=O)C2CC2)c1 0.189, CCOc1ccccc1NC(=O)c1cccc(NC(=O)c2ccccc2C(F)(F)F)c1 0.183, Cc1cccc(C(=O)Nc2cccc(NC(=O)c3cccc(Cl)c3)c2)c1 0.163, CCOc1ccccc1NC(=O)c1cccc(NC(=O)CC2CCCCC2)c1 0.163, CCOc1ccccc1NC(=O)c1cccc(NC(=O)c2ccccc2Cl)c1 0.151, CCOc1ccccc1NC(=O)c1cccc(NC(=O)c2cccc(C(F)(F)F)c2)c1 0.174, CCOc1ccccc1NC(=O)c1cccc(NC(=O)C(C)(C)C)c1 0.181, O=C(Nc1cccc(NC(=O)c2cccc(F)c2)c1)c1ccccc1 0.2, CCOc1ccccc1NC(=O)c1cccc(NC(=O)C2CCCCC2)c1 0.19, CCOc1ccccc1C(=O)Nc1cccc(NC(=O)c2ccccc2C(F)(F)F)c1 0.177, Cc1cccc(C(=O)Nc2cccc(NC(=O)C3CCCCC3)c2)c1 0.167, O=C(Nc1ccccc1Cl)c1cccc(NC(=O)C2CCCC2)c1 0.161, COc1ccccc1NC(=O)c1cccc(NC(=O)CC2CCCC2)c1 0.162

outcome, inactive:
O=C(Nc1cccc(NC(=O)c2ccc(C(F)(F)F)cc2)c1)c1ccccc1
